Measured values from PubChem BioAssay (NCATS).
Values joined by “and” are separate entries in the source; they are usually repeats but may differ in a detail not shown here. Identical values can stand only once. Inconclusive results are not listed. Active and inactive are the calls of the source. Unless noted, calls come from the whole dose curve; as a rule, active = well fitted curve in the direction sought with a large enough effect; inconclusive = small, poorly fitted or top-dose-only effect, or another doubt; inactive = no such curve, though single readings can be large; an effect the other way counts as inactive or inconclusive.

Columns and labels:
[1] = molecular target: Cellular tumor antigen p53 (Homo sapiens) (UniProt P04637); test: Primary qHTS for small molecule compounds that upregulate eGFP-tagged delta133p53alpha (in N-terminal) cells. (AID 2060322); settings: NCI-H358 eGFP-delta133p53alpha fluorescence, 24 h; activation: active compounds read high;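 note: cells pre-induced with doxycycline then dosed without doxycycline; series mostly up to about 56 µM; 0% = DMSO vehicle and 100% = reference activator; nearly all actives have a fitted effect of over 75% in size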
In short: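 NCI-H358 cells pre-induced 24 h with 10 ng/ml doxycycline for eGFP-delta133p53alpha, plated dox-free and exposed 24 h at 37C to titrated compounds. Fixed, Hoechst-stained; gated GFP peak intensity by laser scanning cytometry, normalized to DMSO (0%) and 57.5 uM 5-azacytidine (100%).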

[2] = molecular target: Cellular tumor antigen p53 (Homo sapiens) (UniProt P04637); test: Primary qHTS for small molecule compounds that upregulate eGFP-tagged delta133p53alpha (in C-terminal) cells. (AID 2060324);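 note: 0% = DMSO wells and 100% = 57.5 µM 5-azacytidine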
In short: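 Read-out: gated-cell GFP peak intensity (laser scanning cytometer), plate-normalized with DMSO as 0% activity, after 24 h compound exposure at 37C. Cells were C-terminal eGFP-tagged delta133p53alpha NCI-H358, doxycycline-induced (100 ng/ml, 24 h) before plating.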

[3] = molecular target: Aldehyde dehydrogenase, mitochondrial (Homo sapiens) (UniProt P05091); test: qHTS for Inhibitors of the Aldehyde Dehydrogenase Family (ALDH2) Validation screens (AID 2061302; active = well fitted inhibition curve with a large enough effect; title and protocol of this record describe different tests;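 note: plate controls were DMSO vehicle for no effect and maximal DPI positive control response for full effect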)
[4] = molecular target: Retinaldehyde dehydrogenase 3 (Homo sapiens) (UniProt P47895); test: qHTS for Inhibitors of the Aldehyde Dehydrogenase Family (ALDH1A3) Validation screen (AID 2061312); note: % is set by controls: 0 for no effect and ±100 for the full control effect; nearly all actives have a fitted effect of over 45% in size

Chain of Cellular tumor antigen p53 (Homo sapiens) (P04637 whole entry, looked up): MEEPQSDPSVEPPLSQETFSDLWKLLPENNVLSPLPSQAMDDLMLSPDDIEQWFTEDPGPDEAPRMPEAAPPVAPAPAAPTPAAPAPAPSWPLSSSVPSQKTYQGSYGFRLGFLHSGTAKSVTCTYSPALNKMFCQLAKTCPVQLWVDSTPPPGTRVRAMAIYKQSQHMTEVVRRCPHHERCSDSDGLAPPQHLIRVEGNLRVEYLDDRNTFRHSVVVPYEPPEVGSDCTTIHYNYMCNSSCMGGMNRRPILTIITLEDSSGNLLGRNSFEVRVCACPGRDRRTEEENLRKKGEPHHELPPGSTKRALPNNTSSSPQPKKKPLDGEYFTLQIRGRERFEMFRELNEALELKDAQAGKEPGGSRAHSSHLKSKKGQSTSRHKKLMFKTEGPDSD

CNCCC(Oc1ccccc1C)c1ccccc1 (stereo not drawn)
inactive: activation [1] -12.7% | Potency [2] | Potency [3] | Potency [4]

COc1cc(OC)cc(-c2cc3cnc(N)nc3nc2NC(=O)NC(C)(C)C)c1
inactive: activation [1] 5.06% | Potency [2] | Potency [3] | Potency [4]

Nc1ncnc2c1nc(Br)n2C1OC2COP(=O)(O)O[C@@H]2C1O (stereo partly drawn)
inactive: activation [1] -6.56% | Potency [2] | Potency [3] | Potency [4]

CC(=O)C(C)=O
inactive: activation [1] -5.18% | Potency [2] | Potency [3] | Potency [4]

O=C(O)CCCCCCCC(=O)O
inactive: activation [1] 17.5% and -5.1% | Potency [2] | Potency [3] | Potency [4]

CN[C@H](CC(=O)O)C(=O)O
inactive: activation [1] -12.8% | Potency [2] | Potency [3] | Potency [4]

C[C@@H](O)[C@H]1C(=O)N2C(C(=O)O)=C(SCCN=CN)C[C@H]12
inactive: activation [1] -25.9% and 4.11% | Potency [2] | Potency [3] | Potency [4]

O=c1[nH]ccc2c(O)cccc12
inactive: activation [1] -33.7% | Potency [2] | Potency [3] | Potency [4]

Brc1cc2c(cc1[C@H]1Nc3ccccc3[C@H]3C=CC[C@H]31)OCO2
inactive: activation [1] -5.37% | Potency [2] | Potency [3] | Potency [4]

CCCCCCCC/C=C\CCCCCCCC(=O)NCCO
inactive: activation [1] -9.12% | Potency [2] | Potency [3] | Potency [4]

Cc1nc2c(OCc3ccccc3)cccn2c1CC#N
inactive: activation [1] 7.44% | Potency [2] | Potency [3] | Potency [4]

CCN(Cc1ccncc1)C(=O)C(CO)c1ccccc1 (stereo not drawn)
inactive: activation [1] 3.95% and 13.2% | Potency [2] | Potency [3] | Potency [4]
